Results from PubChem BioAssay.
Unmarked numbers belong to inactive results. The list shows a part of the results. Calls of active or inactive are those of the source.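 How the source made its calls, unless noted: active means mean inhibition over 43.08%, the solvent-only control mean plus 3 SD; inactive means the rest.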

What was measured:
[1] = biological target: Nuclear receptor coactivator 3 (Homo sapiens) (UniProt Q9Y6Q9); test: NCOA3 GAL4-fusion reporter inhibition – cell-based, luminescence, quadruplicate, confirmation (AID 588792); conditions: HEK293 GAL4-SRC3 luciferase reporter, at 3.6 µM, stronger effect = higher value;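 further: 0% = DMSO treated cells and 100% = gossypol at 36 µM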
Nuclear receptor coactivator 3 (Homo sapiens), sequence (Q9Y6Q9 whole entry, looked up, the tested form may be a part): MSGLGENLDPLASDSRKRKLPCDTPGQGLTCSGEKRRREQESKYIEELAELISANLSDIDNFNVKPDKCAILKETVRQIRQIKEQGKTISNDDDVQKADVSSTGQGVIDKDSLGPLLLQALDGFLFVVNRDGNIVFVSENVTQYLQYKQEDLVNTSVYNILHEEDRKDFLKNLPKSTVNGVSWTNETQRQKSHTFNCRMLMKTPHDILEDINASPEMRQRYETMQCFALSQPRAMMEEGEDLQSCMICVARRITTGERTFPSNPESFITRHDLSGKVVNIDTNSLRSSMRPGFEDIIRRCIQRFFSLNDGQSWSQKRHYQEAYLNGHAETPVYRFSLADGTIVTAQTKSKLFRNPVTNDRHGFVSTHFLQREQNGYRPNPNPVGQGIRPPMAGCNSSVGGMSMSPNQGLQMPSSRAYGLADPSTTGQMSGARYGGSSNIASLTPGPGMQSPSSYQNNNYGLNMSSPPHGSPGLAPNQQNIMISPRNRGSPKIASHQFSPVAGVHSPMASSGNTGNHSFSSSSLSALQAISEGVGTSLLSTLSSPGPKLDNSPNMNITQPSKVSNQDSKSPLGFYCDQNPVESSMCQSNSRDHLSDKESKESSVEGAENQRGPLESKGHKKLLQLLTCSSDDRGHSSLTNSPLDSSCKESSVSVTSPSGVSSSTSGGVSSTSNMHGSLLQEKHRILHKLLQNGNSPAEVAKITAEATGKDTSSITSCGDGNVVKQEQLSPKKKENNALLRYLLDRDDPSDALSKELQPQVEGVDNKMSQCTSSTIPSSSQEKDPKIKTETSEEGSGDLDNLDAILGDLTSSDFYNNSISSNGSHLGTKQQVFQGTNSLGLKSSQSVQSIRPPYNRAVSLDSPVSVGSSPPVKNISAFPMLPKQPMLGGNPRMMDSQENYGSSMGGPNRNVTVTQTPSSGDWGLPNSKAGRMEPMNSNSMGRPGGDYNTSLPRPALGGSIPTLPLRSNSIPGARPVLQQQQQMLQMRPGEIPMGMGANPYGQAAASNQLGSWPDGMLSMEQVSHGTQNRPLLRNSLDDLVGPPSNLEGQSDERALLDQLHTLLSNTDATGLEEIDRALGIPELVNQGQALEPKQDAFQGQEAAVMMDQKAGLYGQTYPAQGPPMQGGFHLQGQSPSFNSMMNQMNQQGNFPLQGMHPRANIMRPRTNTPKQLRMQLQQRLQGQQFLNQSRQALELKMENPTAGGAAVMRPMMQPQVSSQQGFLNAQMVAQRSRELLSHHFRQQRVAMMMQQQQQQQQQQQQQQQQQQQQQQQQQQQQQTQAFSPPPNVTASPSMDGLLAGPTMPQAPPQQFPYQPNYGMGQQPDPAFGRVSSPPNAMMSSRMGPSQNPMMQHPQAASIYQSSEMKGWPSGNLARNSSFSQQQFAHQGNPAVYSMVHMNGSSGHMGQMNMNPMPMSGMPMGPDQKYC

[2] = system: transactivating tegument protein VP16 (Human herpesvirus 1), Gal4-VP16 luciferase reporter; test: repression of VP16-driven luciferase reporter – cell-based, luminescence, high throughput, counter-screen for SRC3 inhibitor project (AID 588794; in the data active means inhibition above about 30%); conditions: mammalian cells, at 3.6 µM, stronger effect = higher value
[3] = biological target: Nuclear receptor coactivator 1 (Homo sapiens) (UniProt Q15788); test: NCOA1 GAL4-fusion reporter inhibition – cell-based, luminescence, quadruplicate, confirmation (AID 588820;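 active means mean inhibition above 46.68%, the untreated control wells mean plus 3 SD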;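 further: 0% = DMSO wells and 100% = gossypol 36 µM treated wells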); conditions: HEK293 GAL4-SRC1 luciferase reporter, at 3.6 µM, stronger effect = higher value
Nuclear receptor coactivator 1 (Homo sapiens), sequence (Q15788 whole entry, looked up, the tested form may be a part): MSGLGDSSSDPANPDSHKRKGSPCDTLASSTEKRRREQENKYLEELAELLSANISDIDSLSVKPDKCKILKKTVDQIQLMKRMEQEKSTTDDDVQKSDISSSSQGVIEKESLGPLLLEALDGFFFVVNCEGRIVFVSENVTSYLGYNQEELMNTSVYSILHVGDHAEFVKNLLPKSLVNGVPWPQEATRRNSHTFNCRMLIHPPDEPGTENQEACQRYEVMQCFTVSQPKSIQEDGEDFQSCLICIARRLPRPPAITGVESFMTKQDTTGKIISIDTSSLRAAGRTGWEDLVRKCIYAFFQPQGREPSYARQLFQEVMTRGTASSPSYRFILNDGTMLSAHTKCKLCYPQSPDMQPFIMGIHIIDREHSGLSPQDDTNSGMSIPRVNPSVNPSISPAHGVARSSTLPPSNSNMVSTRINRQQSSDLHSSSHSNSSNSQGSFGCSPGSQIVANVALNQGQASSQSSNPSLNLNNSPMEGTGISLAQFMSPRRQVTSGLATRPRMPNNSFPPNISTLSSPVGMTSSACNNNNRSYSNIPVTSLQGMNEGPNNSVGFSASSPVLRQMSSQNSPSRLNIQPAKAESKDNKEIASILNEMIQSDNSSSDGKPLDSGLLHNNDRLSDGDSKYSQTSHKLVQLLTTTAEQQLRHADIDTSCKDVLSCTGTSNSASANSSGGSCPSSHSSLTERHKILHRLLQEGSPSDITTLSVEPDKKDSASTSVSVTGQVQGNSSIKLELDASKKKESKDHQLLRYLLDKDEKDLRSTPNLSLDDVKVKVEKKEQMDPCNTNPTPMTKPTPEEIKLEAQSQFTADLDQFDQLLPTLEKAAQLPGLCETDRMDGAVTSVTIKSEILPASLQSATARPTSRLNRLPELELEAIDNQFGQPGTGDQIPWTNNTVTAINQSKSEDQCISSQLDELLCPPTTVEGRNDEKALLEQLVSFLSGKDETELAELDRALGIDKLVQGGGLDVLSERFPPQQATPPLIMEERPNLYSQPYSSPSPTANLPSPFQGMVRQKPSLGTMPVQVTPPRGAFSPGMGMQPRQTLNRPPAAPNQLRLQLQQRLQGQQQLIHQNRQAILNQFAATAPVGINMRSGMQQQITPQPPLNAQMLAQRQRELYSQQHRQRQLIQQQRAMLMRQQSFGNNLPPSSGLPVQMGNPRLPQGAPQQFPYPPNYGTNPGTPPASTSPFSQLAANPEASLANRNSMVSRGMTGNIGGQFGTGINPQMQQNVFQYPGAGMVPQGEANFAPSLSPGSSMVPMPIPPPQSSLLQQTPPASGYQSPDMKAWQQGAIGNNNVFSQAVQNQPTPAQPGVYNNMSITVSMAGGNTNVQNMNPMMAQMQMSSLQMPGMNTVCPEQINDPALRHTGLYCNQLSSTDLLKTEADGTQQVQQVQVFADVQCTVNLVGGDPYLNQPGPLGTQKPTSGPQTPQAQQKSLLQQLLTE

[4] = repression of VP16-driven luciferase reporter – cell-based, luminescence, high throughput, counter-screen for SRC1 inhibitor project (AID 588824; in the data active means inhibition above about 25%); conditions: cell-based VP16 transactivation luciferase luminescence; at 3.6 µM; stronger effect = higher value
[5] = StAR promoter reporter inhibitors, counter-screen for LRH-1 inverse agonist project, cell-based, luminescence, high throughput (AID 651611; in the data active means inhibition above about 28%); conditions: StAR promoter luciferase reporter counterscreen, at 3.6 µM, stronger effect = higher value
[6] = biological target: Nuclear receptor subfamily 5 group A member 2 (Homo sapiens) (UniProt O00482); test: NR5A2 activity suppression in reporter cells – cell-based, luminescence, confirmation (AID 651613; in the data active means inhibition above about 42%;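 further: HEK293T cells co-transfected with LRH-1 and StAR promoter luciferase reporter; 0% = vehicle wells and 100% = parental cells lacking receptor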); conditions: cell-based LRH-1 luciferase reporter, inverse agonism; at 3.6 µM; stronger effect = higher value
Nuclear receptor subfamily 5 group A member 2 (Homo sapiens), sequence (O00482 whole entry, looked up): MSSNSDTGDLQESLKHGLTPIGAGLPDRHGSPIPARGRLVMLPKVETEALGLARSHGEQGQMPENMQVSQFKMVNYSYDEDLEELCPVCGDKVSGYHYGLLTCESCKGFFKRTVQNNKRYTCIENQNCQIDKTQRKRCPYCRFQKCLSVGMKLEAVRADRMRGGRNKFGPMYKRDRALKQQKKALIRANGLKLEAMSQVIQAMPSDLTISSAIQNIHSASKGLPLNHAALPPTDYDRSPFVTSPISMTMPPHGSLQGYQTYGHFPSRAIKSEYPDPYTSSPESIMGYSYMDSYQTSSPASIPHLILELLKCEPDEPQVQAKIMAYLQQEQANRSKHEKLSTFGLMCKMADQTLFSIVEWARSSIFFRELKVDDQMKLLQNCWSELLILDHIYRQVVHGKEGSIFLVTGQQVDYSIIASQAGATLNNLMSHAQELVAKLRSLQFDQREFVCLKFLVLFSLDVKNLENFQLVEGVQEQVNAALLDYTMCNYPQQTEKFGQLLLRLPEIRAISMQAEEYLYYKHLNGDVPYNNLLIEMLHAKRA

[7] = biological target: Steroidogenic factor 1 (Homo sapiens) (UniProt Q13285); test: inverse agonism at SF1 nuclear receptor – cell-based, luminescence, high throughput, counter-screen for LRH-1 inverse agonist project (AID 651614; in the data active means inhibition above about 44%;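 further: cells cotransfected with StAR promoter reporter and SF1 expression vector; 0% = vehicle on cells with receptor and 100% = vehicle on cells lacking receptor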); conditions: cell-based SF1 luciferase reporter, at 3.6 µM, stronger effect = higher value
Steroidogenic factor 1 (Homo sapiens), sequence (Q13285 whole entry, looked up, the tested form may be a part): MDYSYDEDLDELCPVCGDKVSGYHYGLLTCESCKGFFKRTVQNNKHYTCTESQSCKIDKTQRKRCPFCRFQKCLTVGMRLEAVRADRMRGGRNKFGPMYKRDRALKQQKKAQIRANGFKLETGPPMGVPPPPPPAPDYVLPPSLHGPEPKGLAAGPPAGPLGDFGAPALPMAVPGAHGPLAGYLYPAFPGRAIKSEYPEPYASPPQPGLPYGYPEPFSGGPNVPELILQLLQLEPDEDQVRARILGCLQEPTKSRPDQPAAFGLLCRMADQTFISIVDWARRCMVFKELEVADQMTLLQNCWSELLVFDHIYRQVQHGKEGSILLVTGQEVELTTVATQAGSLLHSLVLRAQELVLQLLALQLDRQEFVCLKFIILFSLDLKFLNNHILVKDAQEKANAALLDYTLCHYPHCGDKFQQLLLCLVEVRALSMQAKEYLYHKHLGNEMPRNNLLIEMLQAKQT

[8] = compounds suppressing VP16-driven luciferase signal – cell-based, luminescence, high throughput, counter-screen for LRH-1 inverse agonist project (AID 651615; in the data active means inhibition above about 33%); conditions: Gal4-VP16 luciferase reporter cells, at 3.6 µM, stronger effect = higher value
[9] = biological target: Photoreceptor-specific nuclear receptor (Homo sapiens) (UniProt Q9Y5X4); test: retest of NR2E3-NCOR disrupting agonists – cell-based, luminescence, CHO-S two-hybrid, confirmation (AID 624378;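 active means average inhibition above a cutoff equal to the mean inhibition of all tested compounds plus one SD, cut at about 70% in these data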;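 further: 0% = DMSO in NR2E3 cells and 100% = DMSO in cells lacking NR2E3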); conditions: CHO-S mammalian two-hybrid NR2E3-NCOR, luciferase luminescence; at 3.98 µM; stronger effect = higher value
Photoreceptor-specific nuclear receptor (Homo sapiens), sequence (Q9Y5X4 whole entry, looked up): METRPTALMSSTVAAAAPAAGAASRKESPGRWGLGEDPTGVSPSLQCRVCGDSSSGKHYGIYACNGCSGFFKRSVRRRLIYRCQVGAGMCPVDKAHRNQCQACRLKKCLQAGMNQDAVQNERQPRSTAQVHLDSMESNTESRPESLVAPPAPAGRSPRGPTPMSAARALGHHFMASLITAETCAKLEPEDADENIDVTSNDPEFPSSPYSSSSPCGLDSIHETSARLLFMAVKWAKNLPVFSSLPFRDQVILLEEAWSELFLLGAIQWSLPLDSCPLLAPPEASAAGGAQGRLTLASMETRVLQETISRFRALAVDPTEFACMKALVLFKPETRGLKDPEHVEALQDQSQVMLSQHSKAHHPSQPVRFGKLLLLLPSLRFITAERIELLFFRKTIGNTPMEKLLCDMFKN

[10] = nonselective effects on VP16 transactivation – cell-based, luminescence, CHO-S, high throughput, counter-screen for NR2E3 agonist project, confirmation (AID 624379;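 active means mean inhibition above a cutoff equal to the average over all tested compounds plus one standard deviation, cut at about 70% in these data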;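 further: 0% = DMSO with VP16-transfected cells and 100% = DMSO with cells lacking VP16; higher means less reporter light so more repression of VP16 activity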); conditions: CHO-S GAL4-VP16 luciferase reporter, at 3.98 µM, stronger effect = higher value
[11] = system: transactivating tegument protein VP16 (Human herpesvirus 1); test: compounds suppressing VP16-driven luciferase signal – cell-based, luminescence, single concentration, counter-screen for SRC2 inhibitor project (AID 652007; in the data active means inhibition above about 36%); conditions: cell-based VP16 transactivation luciferase reporter, at 8.9 µM, stronger effect = higher value
[12] = biological target: Nuclear receptor coactivator 2 (Homo sapiens) (UniProt Q15596); test: inhibition of GAL4-SRC2 driven luciferase expression – cell-based, luminescence, HEK293, triplicate, confirmation (AID 652008;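 active means mean inhibition above 46.5%, the solvent-only control mean plus 3 SD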;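 further: 0% = DMSO-treated cells and 100% = Gossypol at 36 µM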); conditions: HEK293 GAL4-SRC2 luciferase reporter, at 8.9 µM, stronger effect = higher value
[13] = VP16-driven transactivation reporter suppression – cell-based, luminescence, HEK293, counter-screen for COUP-TFII antagonist project (AID 687007; in the data active means inhibition above about 13%); conditions: HEK293 Gal4-VP16 luciferase reporter, at 8.5 µM, stronger effect = higher value
[14] = biological target: COUP transcription factor 2 (Homo sapiens) (UniProt P24468); test: retest of COUP-TFII reporter suppressors – cell-based, luciferase reporter, HEK293, triplicate, confirmation (AID 687008;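 active means mean inhibition over three repeats above a set limit taken from the earlier primary screen, cut at about 38% in these data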;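 further: 100% = cells given the luciferase reporter alone without the COUP-TF2 vector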); conditions: HEK293 NGFI-A luciferase reporter, luminescence; at 8.5 µM; stronger effect = higher value
COUP transcription factor 2 (Homo sapiens), sequence (P24468 whole entry, looked up): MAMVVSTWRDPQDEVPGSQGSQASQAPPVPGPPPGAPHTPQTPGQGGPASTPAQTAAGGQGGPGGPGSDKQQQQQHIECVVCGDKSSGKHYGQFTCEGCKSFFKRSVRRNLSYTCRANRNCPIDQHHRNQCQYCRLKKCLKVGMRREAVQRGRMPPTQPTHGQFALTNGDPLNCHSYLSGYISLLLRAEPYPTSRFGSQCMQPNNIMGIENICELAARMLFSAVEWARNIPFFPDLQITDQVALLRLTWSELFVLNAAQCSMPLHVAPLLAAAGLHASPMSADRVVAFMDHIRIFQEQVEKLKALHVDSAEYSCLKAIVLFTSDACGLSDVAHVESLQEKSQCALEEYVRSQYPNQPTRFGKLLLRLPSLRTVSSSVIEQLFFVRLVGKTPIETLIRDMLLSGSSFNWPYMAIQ

SMILES	inhibition [1]	inhibition [2]	inhibition [3]	inhibition [4]	inhibition [5]	inhibition [6]	inhibition [7]	inhibition [8]	inhibition [9]	inhibition [10]	inhibition [11]	inhibition [12]	inhibition [13]	inhibition [14]
O=C1C(=O)c2cccnc2-c2ncccc21	99.2% (active)	97.1% (active)	97.1% (active)	96.7% (active)	99.4% (active)	110% (active)	99.5% (active)	99.6% (active)	–	–	–	–	–	–
COc1ccc(-c2cn(-c3ccc(OC)cc3)c3[n+]2-c2ccccc2CC3)cc1	46.3% (active)	55.9% (active)	34.7%	59.9% (active)	40.8% (active)	88.8% (active)	82.3% (active)	77.8% (active)	–	–	–	–	–	–
O=C(Nc1cccnc1)c1ccc(C(=O)Nc2cccnc2)cc1	32.2%	19.1%	23.3%	20.4%	–	–	–	–	–	–	–	–	–	–
CC(=O)N1CCCc2cc(S(=O)(=O)N3CCCC(C(=O)N4CCN(c5cccc(Cl)c5)CC4)C3)ccc21 (stereo not given)	26.4%	31.5% (active)	7.87%	35.6% (active)	–	–	–	–	93% (active)	70.2%	14.8%	26.6%	4.48%	60.1% (active)
Nc1ncnc2c(C3OC(CO)C(O)C3O)c[nH]c12 (stereo not given)	97.4% (active)	96.5% (active)	95.7% (active)	96% (active)	95.6% (active)	111% (active)	98.2% (active)	97.7% (active)	–	–	–	–	–	–
CC1CN(S(=O)(=O)c2ccc(C(=O)NCCCn3ccnc3)cc2)CC(C)O1 (stereo not given)	87.8% (active)	47.5% (active)	67.9% (active)	30.4% (active)	87.1% (active)	99.2% (active)	95.5% (active)	81.1% (active)	–	–	–	–	–	–
C=CCn1c(C)cc(C2=NNC(=NCC)SC2)c1C	87% (active)	85.3% (active)	74.7% (active)	81% (active)	82.1% (active)	75.7% (active)	79.8% (active)	75.6% (active)	77.4% (active)	73% (active)	81.8% (active)	93% (active)	82% (active)	105% (active)
c1ccc(-c2ccc(-c3nc(-c4ccccn4)no3)cc2)cc1	43.5% (active)	35.9% (active)	-28.2%	39.4% (active)	42.4% (active)	13.6%	54.8% (active)	30.9% (active)	–	–	–	–	–	–
COc1cccc(C(=O)Nc2nc(-c3ccc(S(=O)(=O)N4CCOCC4)cc3)cs2)c1	3.89%	9.14%	-19.1%	-0.53%	–	–	–	–	–	–	–	–	–	–
Cc1ccccc1CN1CC2=C(CCN(Cc3ccccc3)C2=O)N2CCN=C12	47.9% (active)	70.7% (active)	53.7% (active)	66.9% (active)	76.9% (active)	96.3% (active)	88.7% (active)	77.8% (active)	–	–	–	–	–	–
Cn1c(=O)c2cc(NC(=O)CCc3ccc(O)cc3)ccc2n1Cc1cccc(C(F)(F)F)c1	34.4%	64.2% (active)	38.7%	66% (active)	63.3% (active)	80% (active)	80.1% (active)	76.9% (active)	–	–	–	–	–	–
O=C(N/N=C/c1ccc[nH]1)c1ccc(COc2cccc3cccnc23)cc1	83% (active)	71.8% (active)	0.58%	66.5% (active)	86% (active)	109% (active)	96.3% (active)	88.4% (active)	–	–	–	–	–	–
CCC(=O)NC(c1ccc(Cl)cc1Cl)c1ccc2cccnc2c1O (stereo not given)	16.2%	34.1% (active)	59.7% (active)	51.3% (active)	83.4% (active)	92.7% (active)	87.2% (active)	72.7% (active)	–	–	–	–	–	–
CCc1ccc(-n2cc(-c3ccc(F)cc3)[n+]3c2SCCC3)cc1	17.1%	32.1% (active)	19.1%	35.4% (active)	18.4%	67.7% (active)	60.9% (active)	48.4% (active)	–	–	–	–	–	–
O=C(N/N=C(\c1ccccc1)c1cccnc1)c1cccc(F)c1	37.5%	31.2% (active)	31%	43% (active)	84% (active)	97.7% (active)	85.7% (active)	58.5% (active)	–	–	–	–	–	–
CCc1nc(N)nc(N)c1-c1ccc(N(C)Cc2ccccc2)c([N+](=O)[O-])c1	63.5% (active)	54.7% (active)	69.4% (active)	60.4% (active)	71.8% (active)	69.6% (active)	65.9% (active)	64.1% (active)	–	–	–	–	–	–
CC(C)(C)N(Cc1ccc2c(c1)OCO2)C(=O)/C=C\S(=O)c1ccccc1 (stereo not given)	45% (active)	38.2% (active)	17.8%	38.1% (active)	34.7% (active)	56.4% (active)	68.2% (active)	61.6% (active)	–	–	–	–	–	–
OCCCNc1cc(-c2ccnc(Nc3cccc(Cl)c3)n2)ccn1	95.9% (active)	97.1% (active)	84.5% (active)	96.3% (active)	89.9% (active)	108% (active)	96.5% (active)	97.9% (active)	–	–	–	–	–	–

SMILES	inhibition [1]	inhibition [2]	inhibition [3]	inhibition [4]	inhibition [5]	inhibition [6]	inhibition [7]	inhibition [8]	inhibition [9]	inhibition [10]	inhibition [11]	inhibition [12]	inhibition [13]	inhibition [14]
Cn1cnc([N+](=O)[O-])c1Sc1nc(N)nc2c1ncn2C1OC(CO)C(O)C1O (stereo not given)	43.8% (active)	14.7%	-6.11%	9.12%	56.1% (active)	52% (active)	24.3%	45.1% (active)	–	–	–	–	–	–
Nc1cc2c3c(cccc3c1)C(=O)N(CCN1CCCC1)C2=O	16.8%	40.7% (active)	38.9%	46.9% (active)	60.5% (active)	66.6% (active)	61.6% (active)	69.9% (active)	–	–	–	–	–	–
CC1(C)N=C(N)N=C(N)N1CCCCc1ccccc1	45.9% (active)	24.4%	56.8% (active)	30.3% (active)	61.4% (active)	48.8% (active)	38.2%	35.7% (active)	–	–	–	–	–	–
Cn1c2c(c(=O)n(C)c1=O)C(C(F)(F)F)(C(F)(F)F)N=C(c1ccc(Cl)cc1)N2	77.8% (active)	85.7% (active)	42.6%	83.9% (active)	80.6% (active)	104% (active)	93.6% (active)	86.7% (active)	–	–	–	–	–	–
CCCCCCCC[n+]1cccc2c3ccccc3ccc21	78.5% (active)	81.6% (active)	59.1% (active)	83.7% (active)	77% (active)	107% (active)	92.8% (active)	93.8% (active)	–	–	–	–	–	–
CCCCC(=O)NC(c1ccc(Cl)cc1)c1ccc2cccnc2c1O (stereo not given)	66.9% (active)	62.4% (active)	51.3% (active)	62.2% (active)	67.9% (active)	87.8% (active)	86.1% (active)	69.1% (active)	–	–	–	–	–	–
O=[N+]([O-])c1cc(CN2CCN(c3ccccc3)CC2)c(O)c2ncccc12	48.3% (active)	56.4% (active)	9.05%	50.8% (active)	59.3% (active)	90.1% (active)	85.7% (active)	73.4% (active)	–	–	–	–	–	–
CCCCC(=O)NC(c1ccccc1Cl)c1ccc2cccnc2c1O (stereo not given)	26.3%	32.7% (active)	41%	50.9% (active)	74.1% (active)	76.5% (active)	80.8% (active)	74.4% (active)	–	–	–	–	–	–
O=C(NC(Nc1nc2ccc([N+](=O)[O-])cc2s1)(C(F)(F)F)C(F)(F)F)c1ccccc1Cl	65.5% (active)	86.2% (active)	27.1%	86% (active)	82.2% (active)	103% (active)	93.4% (active)	89.8% (active)	–	–	–	–	–	–
Cc1ccc(-c2cc3cccc[n+]3cc2-c2ccc(C)cc2)cc1	72.3% (active)	53.5% (active)	35.9%	64.4% (active)	56.9% (active)	91.7% (active)	83.4% (active)	79.4% (active)	–	–	–	–	–	–
Cc1cccc(-n2c(N)c(-c3nc4ccccc4n3C)c3nc4ccccc4nc32)c1	-11.4%	-15%	-14.8%	-15.4%	8.3%	-11.5%	10.3%	1.82%	–	–	–	–	–	–
Cc1cc(C)nc(NC(=O)c2ccc(COc3ccccc3Cl)cc2)c1	36.6%	45.3% (active)	25.2%	42.7% (active)	38.9% (active)	65.1% (active)	67.1% (active)	57.7% (active)	–	–	–	–	–	–
Cc1cc(-c2nnc(SCC(=O)Nc3ccccc3C(F)(F)F)o2)c(C)n1-c1ccccc1	33.3%	11.2%	-7.25%	-22.9%	28.2% (active)	-50.2%	14.8%	-38.7%	–	–	–	–	–	–
C=CCn1c(C)cc(C(=O)CN2C(=O)c3ccccc3S2(=O)=O)c1C	89.7% (active)	74.1% (active)	77.3% (active)	72.7% (active)	89% (active)	91.1% (active)	90.7% (active)	83.8% (active)	–	–	–	–	–	–
COc1cccc(/C=N/NC(=O)c2c(C)nc3ccc(Cl)cn23)c1O	79.3% (active)	78.5% (active)	75.2% (active)	73.9% (active)	86.7% (active)	102% (active)	88.4% (active)	83.5% (active)	–	–	–	–	–	–
COc1ccc(N=C(NN)c2ccc3ccccc3n2)cc1	-51.2%	-47.1%	-105%	-65%	-92.3%	-81.3%	-83.5%	-96.2%	–	–	–	–	–	–
COc1cc(Cn2c3ccc(NC(=O)CCc4ccc(O)cc4)cc3c(=O)n2C)ccc1F	42.6%	61.3% (active)	31.5%	56.6% (active)	56% (active)	70.8% (active)	69.3% (active)	71.1% (active)	–	–	–	–	–	–
